This note sets out measurements from PubChem BioAssay (NCI).

Molecules are shown by their SMILES. About 83,000 compounds went through this panel and 20% of them were active in at least one assay; those are over-represented in the sample as a whole.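 Single-dose data. Exposure time 48 hours. Values below 10 considered active.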 The source made the active and inactive calls.

In this assay the test system is MDA-MB-468 breast. Briefly: NCI-60 one-dose screen, 48 h (100 = growth as untreated, 0 = no growth, -100 = all killed). The note with it: 10 µM unless noted.
With `Cc1c(CN)cc(-c2ccc(Cl)cc2)n1-c1ccccc1`, the growth is 18.7% (inactive).
Turning to `O=C1CC2(CCOCC2)Oc2ncccc21`, the growth was 30.4% (inactive).
`Brc1cnc2[nH]cc(-c3nnc(-c4ccccc4)o3)c2c1`: the growth was 60.3% (inactive).
